# Experimental data: PubChem BioAssay (NCI)
# This is part of a sample that, as a whole, favours compounds with a hit. Of some 83,000 tested, about 20% had one in any assay.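 Treatment: one concentration, 48 hours, 96-well format. Scoring: percent growth, with anything below 10 considered active.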 The source made the active and inactive calls.
# Test system: KM12 colon
# Assay: NCI-60 one-dose screen, 48 h (100 = growth as untreated, 0 = no growth, -100 = all killed)
# Conditions: 10 µM
row,Structure (SMILES),growth
1,O=S(=O)(c1ccc(Cl)cc1)c1nc(-c2ccccc2)oc1S(=O)(=O)c1ccc(Cl)cc1,93.2% (inactive)
2,O=[N+]([O-])c1ccc(-c2nc(-c3ccccc3)c(-c3ccccc3)n2-c2ccc(S(=O)(=O)Nc3ncccn3)cc2)cc1,30.8% (inactive)
3,Cc1cc(C(F)(F)F)ccc1C(=O)Nc1sc2c(c1C#N)CCC(=O)C2,-8.98% (active)
4,Cc1ccn2c(C(=O)c3ccccc3)cc(-c3cc(-c4ccc(N(C)C)cc4)c(C#N)c(N)n3)c2c1,74% (inactive)
5,COc1ccc2ncc(C#Cc3cncc(C(=O)Nc4ccc(CN5CCN(C)CC5)c(C(F)(F)F)c4)c3)n2n1,-95% (active)
6,CN1CCN(Cc2ccc(C(=O)Nc3cccc(Nc4ccc5cc(O)ccc5n4)c3)cc2C(F)(F)F)CC1,-48% (active)
7,O=C(c1ccc(Cl)cc1)C1[C@H](c2ccccc2Br)[C@@H](c2ccccc2)NC12C(=O)Nc1ccc(Cl)cc12 (some centres not stated),8.12% (active)
8,N#Cc1c(Cl)nc(SCc2ccc(F)cc2)nc1-c1ccc(F)cc1,91.6% (inactive)
9,CC1=N/C(=C\c2ccc(N(C)C)cc2)C(=O)N1CCc1ccc(S(N)(=O)=O)cc1,104% (inactive)
10,CC1(C)CC[C@]2(C(=O)O)CC[C@]3(C)C(=CC[C@@H]4[C@@]5(C)C/C(=C/c6ccncc6)[C@H](O)C(C)(C)[C@@H]5CC[C@]43C)[C@@H]2C1,21.1% (inactive)
11,Cc1ccc(/C=C/C(=O)c2ccc(NC(=O)CSc3nnc(-c4c[nH]c5ccccc45)n3-c3ccccc3)cc2)c(C)c1,66.6% (inactive)
12,COC1=C[C@]23CCC(=O)N2CCc2cc4c(cc2[C@@H]3[C@@H]1OC(=O)CCCC(C)C)OCO4,48.7% (inactive)
13,COC(=O)c1c(C(=O)OC)c2n(c1C)[C@@H]([C@@H](C)[C@H]1CC[C@H]3[C@@H]4CCC5=CC(=O)CC[C@]5(C)[C@H]4CC[C@]13C)SC2,25.8% (inactive)
14,O=C(CNc1nc(-c2ccccc2)cs1)Nc1cccc([N+](=O)[O-])c1,-44% (active)
15,CN(C(=O)c1ccc(C(C)(C)C)cc1)c1sc2c(c1C#N)CCC(=O)C2,-6.74% (active)
16,Cc1cc(C)nc(NS(=O)(=O)c2ccc(N/C(N)=N/c3nccc(-c4ccccc4)n3)cc2)n1,78.8% (inactive)

row,Structure (SMILES),growth
1,O=C(NO)c1ccc(Cn2ccc3c(Nc4ccccc4)ncnc32)cc1,12.1% (inactive)
2,Cc1noc2c(Cc3ccccc3)nn(CC(=O)N/N=C/c3ccc(Br)cc3)c(=O)c12,73.8% (inactive)
3,N#Cc1c(-c2ccc(F)cc2)nc(SCc2ccc([N+](=O)[O-])cc2)nc1N1CCOCC1,84.9% (inactive)
4,COc1ccc(-c2ccc(/C=N/NC(=O)c3[nH]c4ccc(Br)cc4c3-c3ccccc3)s2)cc1,85.5% (inactive)
5,CC1(c2ccccc2)NC(=O)N(CC(=O)Nc2ccc(C(=O)/C=C/c3ccc(Cl)cc3)cc2)C1=O (configuration not stated),-81.4% (active)
6,O=c1[nH]c2ccccc2cc1CSc1ccc(Nc2nccc(-c3ccc4ccccc4c3)n2)cc1,50.2% (inactive)
7,COC(=O)CC1CC1C1Cc2c(nc(N(C)S(C)(=O)=O)nc2C(C)C)-c2ccc(F)cc21 (configuration not stated),76.2% (inactive)
8,COc1ccc(CN2[C@H](C(=O)NCCCCCCC(=O)NO)Cc3c([nH]c4ccccc34)[C@H]2C2CC2)cc1,12.5% (inactive)
9,O=C(CSc1nnc(-c2c[nH]c3ccccc23)n1-c1ccccc1)Nc1ccc(C(=O)/C=C/c2cccc([N+](=O)[O-])c2)cc1,88.7% (inactive)
10,Cc1ccc(NCC(=O)Nn2c(COc3ccccc3)nc3ccccc3c2=O)cc1,100% (inactive)
11,C/C(=C\CC/C=C(\C)CC/C=C(\C)CC[C@@H](O)C(C)(C)O)CC/C=C(\C)CC[C@@H](O)C(C)(C)O,25.5% (inactive)
12,CCOC(=O)N/C(=C1/OCCN1C)[P+](c1ccccc1)(c1ccccc1)c1ccccc1,51.3% (inactive)
13,COc1cccc(-c2ccc(/C=N/NC(=O)c3[nH]c4ccc(Br)cc4c3-c3ccccc3)o2)c1,10.8% (inactive)
14,Cn1cc(/C=N/Nc2cccc(Cl)n2)c2ccccc21,33.1% (inactive)
15,O=C(CNc1nc(-c2ccccc2)cs1)Nc1ccc(Cl)cc1[N+](=O)[O-],-0.339% (active)
16,CCCCCCCCCCCCCCCCCCCC(=O)NCCc1c[nH]c2ccc(OC(=O)CCCC(=O)OCCOOCCOOCCOOCCOOCCOOCCOOCCOOCCOOCCOOCCOOCCOOCCOC)cc12,35.7% (inactive)
